# In all, about 290,000 compounds went through this assay and about 11,000 (3.8%) were called active.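 The calls were made as follows: active = mean replicate inhibition above about 79%, with every replicate also reaching it (limit read from the data); inconclusive = only one of the two criteria met; inactive = mean below limit and not every replicate reaching it.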 Many of the other results were omitted from the sample, so actives are more common in it than they were.
# Target: FAD-linked sulfhydryl oxidase ALR (Homo sapiens) (UniProt P55789)
# Sequence (P55789 whole entry, looked up): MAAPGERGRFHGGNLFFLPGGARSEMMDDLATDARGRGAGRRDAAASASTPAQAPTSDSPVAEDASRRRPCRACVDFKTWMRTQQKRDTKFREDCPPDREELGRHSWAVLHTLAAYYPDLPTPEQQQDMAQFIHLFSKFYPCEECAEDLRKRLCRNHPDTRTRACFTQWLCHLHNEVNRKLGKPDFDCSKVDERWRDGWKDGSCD
# Assay: ALR-catalysed DTT oxidation blockers – biochemical, H2O2 detection, HRP-luminol luminescence, single point, primary screen (AID 485317)
# Details: purified ALR, active compounds read high, concentration not given here
row,Compound,inhibition
1,OCCNc1nc(Nc2ccc(Cl)c(Cl)c2)nc2ccccc12,19.6% (inactive)
2,Cc1nonc1C(=O)N/N=C/c1ccc(O)cc1,99.2% (active)
3,CC(C)Cn1c(N)c(C(=O)COC(=O)C2CCCN2C(=O)c2cccs2)c(=O)n(C)c1=O (stereo not drawn),-23.1% (inactive)
4,O=C(Nc1ccccc1-c1nc2ccccc2[nH]c1=O)c1cccs1,1.37% (inactive)
5,Cc1ccc(NC(=O)NC2CCCCC2)cc1S(=O)(=O)N1CCOCC1,74.4% (inactive)
6,O=S(=O)(NCC1CN(S(=O)(=O)c2ccc3c(c2)OCCO3)C1)c1c(F)cccc1F,-2.88% (inactive)
7,CC(C)c1ccc(/C=C/C(=O)NNC(=O)c2cccnc2)cc1,3.18% (inactive)
8,Cc1cccc(NC(=O)c2sc(-c3ccccc3)nc2-c2ccc([N+](=O)[O-])cc2)c1,-3.26% (inactive)
9,COc1ccc(CNC(=O)COC(=O)C(CCSC)N2C(=O)c3ccccc3C2=O)cc1 (stereo not drawn),-2.44% (inactive)
10,O=C(NNC1CC(=O)N(c2cccc(Cl)c2)C1=O)c1cccnc1 (stereo not drawn),11.7% (inactive)
11,COc1ccc(Cn2c(=S)[nH]c3cc(C(=O)N4CCCCC4)ccc3c2=O)cc1,9.27% (inactive)
12,O=C(CCc1nc2sc3c(c2c(=O)[nH]1)CCCC3)NCC(=O)Nc1ccccc1Br,18.6% (inactive)
13,O=C(Nc1ncccc1O)c1ccc(S(=O)(=O)N2CCCCCC2)cc1,-12.4% (inactive)
14,COc1ccc(OCC(=O)NNC(=O)c2ccc(-c3ccccc3)cc2)cc1,1.13% (inactive)
15,CC(OC(=O)CNC(=O)c1ccco1)C(=O)Nc1ccc(Cl)cn1 (stereo not drawn),-1.13% (inactive)
16,S=c1[nH]nc(-c2ccco2)n1/N=C/c1ccccc1,94.9% (active)
17,Cc1cc(C)cc(OCC(=O)Nc2ccc(N3CCOCC3)cc2N2CCOCC2)c1,7.88% (inactive)
18,CC1(C)CC(=O)C=C(Nc2ccccc2)C1,3.81% (inactive)
19,CCNC(=O)CSc1nc(-c2ccccc2)cs1,-7.87% (inactive)
20,Cc1c(C)n2c(SCC(=O)NC3CCCC3)nnc2[nH]c1=O,2.18% (inactive)
21,C/C(CC(=O)Nc1cccc(C(F)(F)F)c1)=N\NC(=O)C(=O)NCC(C)C,-10.3% (inactive)
22,O=C1CCC/C=C\C[C@@H](CC(=O)N(CCO)Cc2ccccc2)C(=O)NCCO1,0.845% (inactive)
23,Cc1ccccc1Nc1nc(-c2cccnc2)cs1,11.2% (inactive)
24,COc1ccc(OCCNC(=O)c2cc(C3CC3)nc3c2cnn3C(C)C)cc1,-7.42% (inactive)

row,Compound,inhibition
1,COc1ccc(N2CCN(C(=O)CNC(=O)c3ccc(C(C)(C)C)cc3)CC2)cc1,-2.48% (inactive)
2,COc1ccc(/C=N/NC(=O)c2cccc(C(F)(F)F)c2)cc1,-3.29% (inactive)
3,COCCn1c(SCC(=O)Nc2ccc3c(c2)CCC3)nc2ccccc2c1=O,-0.883% (inactive)
4,COc1ccccc1S(=O)(=O)NCc1ccc(C(=O)N(C)Cc2ccc(F)cc2)cc1,-4.34% (inactive)
5,COc1ccc(NC(=O)c2cc(-c3ccc(C)cc3)on2)cc1,-7.55% (inactive)
6,O=c1[nH]c(SCc2cccc(F)c2)nc2ccccc12,-17.9% (inactive)
7,CCCCCCNC(=O)CSc1nccn1Cc1ccccc1,-0.072% (inactive)
8,CCS(=O)(=O)N1Cc2ccccc2CC1C(=O)Nc1ccc(OC)cc1OC (stereo not drawn),-16.1% (inactive)
9,COc1ccc(NC(=O)/C(Cl)=C(/Cl)S(=O)Cc2ccc(C)cc2)cn1 (stereo not drawn),99.1% (active)
10,COc1ccccc1N1N=C(c2cccs2)CC1c1ccccc1 (stereo not drawn),97.2% (active)
11,COc1ccc(-c2nnc(SCC(=O)c3ccco3)n2-c2ccccc2)cc1,-5.92% (inactive)
12,CC(=O)CC(CC(=O)NC1CCCCC1)c1ccccc1 (stereo not drawn),-6.14% (inactive)
13,CSC1=NCCN1C(=O)Cc1cccc2ccccc12,-43.6% (inactive)
14,O=C(COC(=O)c1ccccn1)NNC(=O)c1ccc(Br)cc1,-1.13% (inactive)
15,Cc1cc(C)c2c(=O)[nH]c(SCC(=O)Nc3ccc(Br)cc3)nc2n1,-7.51% (inactive)
16,Cc1ccc(-n2[nH]c(C)c(/C=N/NC(=O)c3cccc([N+](=O)[O-])c3)c2=O)cc1C,97% (active)
17,O=C(CSc1ccc(-c2ccco2)nn1)NCc1ccc2c(c1)OCO2,3.65% (inactive)
18,O=C(O)c1cc(S(=O)(=O)Nc2ccc3cn[nH]c3c2)ccc1Br,42.7% (inactive)
19,CCOc1ccc(NC(=O)c2ccc(NC(=O)CN3C(=O)C(=O)N(CC(C)C)C3=O)cc2)cc1,-8.04% (inactive)
20,CCN(Cc1ccccc1)C(=O)Cc1ccc(OC)c(S(=O)(=O)N2CCOCC2)c1,-3.18% (inactive)
21,Cc1nc(-c2ccc(Cl)cc2)sc1C1(C)CC(c2ccc(Br)cc2)=NO1 (stereo not drawn),-3.38% (inactive)
22,CC1CCN(C(=O)c2cccc(S(=O)(=O)N3CCCc4ccccc43)c2)CC1,-15.4% (inactive)
23,O=C(N=C1SC2CS(=O)(=O)CC2N1c1ccccc1)c1ccccc1 (stereo not drawn),-1.67% (inactive)
24,CCCCCCSc1ccc(-c2nc3ccc(Cl)cn3c2NCc2ccccc2)cc1,-0.616% (inactive)

row,Compound,inhibition
1,COc1ccccc1N1CCN(C(=O)C2Cc3ccccc3CN2C(=O)c2ccco2)CC1 (stereo not drawn),19.8% (inactive)
2,COc1ccc(C(=O)CSc2nnc(COc3ccccc3)n2Cc2ccco2)cc1,13.2% (inactive)
3,CCCCSc1[nH]c(=O)c(C(=O)OCC)cc1C#N,90% (active)
4,Cc1nn(-c2ccccn2)c2c1C(c1ccncc1)C1=C(CC(C)(C)CC1=O)N2 (stereo not drawn),16% (inactive)
5,O=C(COc1ccc(F)cc1Br)NCC1COc2ccccc2O1 (stereo not drawn),-3.27% (inactive)
6,CC(C)CN(C(=O)COC(=O)c1ccc2ccccc2c1)c1c(N)n(Cc2ccccc2)c(=O)[nH]c1=O,1.44% (inactive)
7,COc1cccc(-c2nc(CS(=O)(=O)CC(=O)NCCc3ccc(OC)c(OC)c3)c(C)o2)c1,46.6% (inactive)
8,Cc1[nH]n(C(N)=S)c(=O)c1N=Nc1ccc(Cl)cc1Cl,96.2% (active)
9,CC(C)(C)c1ccc(C(=O)NCc2ccco2)cc1,1.34% (inactive)
10,COc1cc(OC)cc(-c2c(-c3ccc(F)cc3)c3cc(-c4ccc5cc[nH]c5c4)ccc3n2C)c1,0.122% (inactive)
11,CCc1cc(-c2n[nH]c(=S)n2CC(C)C)cs1,94.7% (active)
12,O=C(NCCC1CCCCN1S(=O)(=O)c1ccc(Cl)cc1)C(=O)NCc1ccco1 (stereo not drawn),-1.02% (inactive)
13,CCOc1ncccc1C(=O)OCC(=O)Nc1cccc(S(=O)(=O)N2CCCCCC2)c1,0.144% (inactive)
14,CCOc1ccc(N=Cc2c(O)n(-c3cccc(C)n3)c(=O)c3ccccc23)cc1,-11.1% (inactive)
15,COc1ccccc1C(CNC(=O)c1cccc(S(=O)(=O)Nc2ccc(F)cc2)c1)N(C)C (stereo not drawn),-11.3% (inactive)
16,NS(=O)(=O)c1ccc(NC2=CC(c3ccc(F)cc3)N(c3ccc(S(N)(=O)=O)cc3)C2=O)cc1 (stereo not drawn),97.6% (active)
17,Cc1ccc(Nc2ccccc2N)cc1,85.9% (active)
18,COc1ccc(-c2nc(SCC(=O)N3CCCC3)n[nH]2)cc1,-0.237% (inactive)
19,COc1ccc(N2CCN(C(=O)/C(C#N)=C/c3ccccc3)CC2)cc1,33.6% (inactive)
20,COc1cccc(N2CCN(c3ccc4nnc(CCC(=O)N5CCN(C)CC5)n4n3)CC2)c1,98.2% (active)
21,Cc1cc2nnc(SCC(=O)N3CCN(c4ccccc4)CC3)n2c(N)n1,98% (active)
22,O=C(NCc1ccccc1Cl)C(=O)NCC1CCCN1S(=O)(=O)c1cccs1 (stereo not drawn),-7.66% (inactive)
23,CC(C)(C)Oc1ccccc1Nc1nc(NCCO)nc(N2CCCC2)n1,6.57% (inactive)
24,C=CCC(Nc1ccccc1)c1cccc(OC)c1OC (stereo not drawn),98.9% (active)

row,Compound,inhibition
1,O=C1NN(c2ccccc2)C(=O)/C1=C/c1ccc(-c2cccc(C(=O)O)c2)o1,98.7% (active)
2,Cc1ccc(-c2cc(C(=O)N3CCc4ccccc4C3)no2)cc1,-5.44% (inactive)
3,COC(=O)[C@]1(C)CCC[C@@]2(C)C3CC[C@]4(OC(C)=O)C[C@@]3(CCC21)CC4=NO (stereo partly drawn),-3.27% (inactive)
4,CCn1c(SCC(=O)Nc2nccs2)nnc1-c1ccco1,-4.02% (inactive)
5,Cc1cc(=O)[nH]c(N/N=C/c2ccc3c(c2)OCCO3)n1,17.8% (inactive)
6,CN(C)CCn1c2c(c(SCC(=O)Nc3ccccc3C(F)(F)F)nc1=O)CCCC2,0.246% (inactive)
7,CCOC(=O)C1CCN(S(=O)(=O)c2ccc3c(c2)N(C(C)=O)CCO3)CC1,25.7% (inactive)
8,CCOC(=O)CSc1nc(C)cc2c1C(=O)OC2,-5.37% (inactive)
9,O=C(CN1C(=O)CSc2ncccc21)N1CCOCC1,-36.7% (inactive)
10,CCOCc1c(C(=O)N2CCN(Cc3ccc(Br)s3)CC2)oc2ccccc12,1.34% (inactive)
11,COc1ccc(OCCCC(=O)Nc2cccc(S(=O)(=O)N3CCCCCC3)c2)cc1,-4.87% (inactive)
12,COc1cc(/C=N/NC(=O)CCc2n[nH]c(=O)[nH]c2=O)ccc1O,99.3% (active)
13,COC(=O)C1=C(C)N(Cc2ccccc2)C(=NCCCOC(C)C)N[C@H]1c1ccccc1,-6.98% (inactive)
14,Cc1cc(NC(=O)COc2ccc([N+](=O)[O-])cc2)no1,8.23% (inactive)
15,Cc1nc2cc(NCc3cccs3)ccc2n1C,84% (active)
16,O=C(COC(=O)CSc1ccccc1)Nc1ccc(F)cc1F,0.233% (inactive)
17,O=C(N/N=C/c1ccc2c(c1)OCO2)c1ccc(Cn2cc([N+](=O)[O-])cn2)o1,29.3% (inactive)
18,Cc1cc(C(=O)NNC(=O)c2ccccc2O)c(C)o1,1.52% (inactive)
19,Cc1nn(C)cc1C(=O)c1ccccc1,-7.74% (inactive)
20,Nc1cccnc1Sc1ccccc1,-14.3% (inactive)
21,CC(=O)Nc1ccc(NC(=O)CSCc2cnn(-c3ccccc3)c2-n2cccc2)cc1,98.3% (active)

# Source: PubChem BioAssay AID485317 (Broad Institute, 2010)
